Compound activity deposited in PubChem by several laboratories.
NPR1 activator: GC-A (human) enzyme activation. P16066. HEK293 GC-A cells, cGMP TR-FRET, EC30 ANP; 0% at EC30 ANP, 100% saturating ANP. activation, % at 10 µM. 370,000 compounds, 0.14% hits. AID 1671463; in the data active = activation above about 40%
NPR2 activator: GC-B (human) receptor activation. P20594. HEK293-GC-B cells, CNP EC30, cGMP TR-FRET; 0% at EC30 CNP, 100% saturating CNP. activation, % at 10 µM. 370,000 compounds, 0.11% hits;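 active = activation at 10 µM reaching about 35% in either raw or pattern-adjusted values, limit read from the data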
ALR H2O2 inh: blocks human ALR sulfhydryl oxidase activity; 290,000 compounds, 3.8% hits; inhibition, % (no concentration beside the values); purified ALR, DTT oxidation, H2O2 HRP-luminol luminescence; AID 485317; P55789;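 active = mean replicate inhibition above about 79%, with every replicate also reaching it, limit read from the data; inconclusive = only one of the two criteria met; inactive = mean below limit and not every replicate reaching it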
HDAC3 inhib: inhibitors of human histone deacetylase 3. inhibition, % at 8.3 µM. 320,000 compounds, 0.15% hits. recombinant HDAC3, fluorogenic peptide/trypsin coupled, fluorescence; in the data active = inhibition above about 26%, passing the limit was not always enough; inconclusive = no clear call, values can overlap the other calls
Hits are given with their value; – = inactive; ? = inconclusive; · = no result shown. The sample as a whole holds a higher share of hits than the screen did.

SMILES	NPR1 activator	NPR2 activator	ALR H2O2 inh	HDAC3 inhib
Cc1ccc(OCC(=O)Sc2ccc(C)cc2)cc1	–	–	99.7	–
CC1CCc2nc(/C(C#N)=C/c3ccncc3)sc2C1 (centres undefined)	–	–	98	–
CC[C@@H](C)[C@H](NC(=O)Cc1c(C)c2cc3c(C)c(C)oc3c(C)c2oc1=O)C(=O)O	–	–	–	–
CCN(CC)c1ccc(NC(=O)CN2CCN(c3nc(C)cc(C)n3)CC2)cc1	–	–	98.0	–
Cc1ccc(C(=O)NCC(=O)OCC(=O)c2ccc(Br)s2)cc1	–	–	–	–
Cc1nc([N+](=O)[O-])c(Sc2nc3ccccc3n2C)n1Cc1ccccc1	–	–	98.1	–
CCC(C#Cc1ccccc1)N(C)C(N)=NC(=O)/C=C/c1ccccc1 (centres undefined)	–	–	·	·
CCOC(=O)c1c(NC(=S)Nc2ccccc2)sc2c1CCN(CC)C2	–	–	87.1	–
CCN1CCN(C(=O)c2ccc(N3CC4CC(C3)c3cccc(=O)n3C4)c([N+](=O)[O-])c2)CC1 (centres undefined)	–	–	–	–
N#CC(C#N)=Cc1cc2ccccc2nc1N1CCOCC1	–	–	95	–
O=S(=O)(c1ccc2c(c1)CCN2)N1CCCC1	–	–	98	–
COc1ccc(CCN2CC(O)=C(c3nc4ccccc4c(=O)[nH]3)C2=N)cc1OC	70	–	–	–
COc1ccc(-c2nnc(NC(=O)c3ccc(S(=O)(=O)N4CCCc5ccccc54)cc3)o2)cc1	·	·	–	–
O=C(c1cccs1)N1CCN=C1SCc1ccccc1F	–	–	–	–
O=C(Nc1ccncc1)c1cccc(S(=O)(=O)N2CCCC2)c1	–	–	–	·
COc1ccccc1N1CCN(/N=C\c2ccccc2)CC1	–	–	–	–
COc1ccc(N2CCN(C(=O)Cc3ccc(Cl)cc3)CC2)cc1	–	–	–	–
COc1ccc(-n2c(SCC(=O)Nc3ccccc3OC)nc(O)cc2=O)cc1	–	–	–	–
c1ccc(Nc2c3c(nc4ccccc24)CCC3)cc1	–	–	·	–
O=C(CSc1nc2ccccc2nc1N1CCOCC1)NCc1ccc(Cl)cc1Cl	–	–	·	·
CCc1ccc(NC(=O)CSc2nc3ccccc3nc2N2CCCC2)cc1	–	–	87.6	–
COC(=O)CN1C(=O)C(O)(CC(=O)c2ccc(C)cc2)c2cc(Br)ccc21 (centres undefined)	–	–	–	–
Clc1cc(NCc2cccs2)ccc1N1CCOCC1	–	–	97	–
OC(CN(c1ccccc1)c1ccccc1)Cn1cnc2ccccc21 (centres undefined)	–	–	99	–
Cc1ccccc1CS(=O)(=O)c1ccc(C(=O)N2CCC(C)CC2)cc1[N+](=O)[O-]	–	–	97.2	–
SMILES	NPR1 activator	NPR2 activator	ALR H2O2 inh	HDAC3 inhib
COc1cc(/C=N/N=C/c2cc(OC)c(O)c(OC)c2)cc(OC)c1O	–	–	98	–
CCc1c(O)nc(SCC(=O)NCc2ccco2)[nH]c1=O	·	·	97.9	–
O=C(Nc1ccc(O)cc1)/C(=C\c1cccs1)NC(=O)c1ccccc1	–	–	100	–
COc1ccc(Nc2cc(C)c3ccccc3n2)cc1	–	–	·	–
C=CCNC(=O)c1ccc(CSc2nc3ccccc3s2)cc1	–	–	99	–
c1ccc(NNC2=NCCS2)cc1	–	–	91	–
CC(=O)Nc1ccc(S(=O)(=O)Nc2nc3ccccc3nc2Nc2ccc(O)c(C(=O)O)c2)cc1	–	–	99	–
c1ccc(C2Nc3ccccc3C3OCCCC23)cc1 (centres undefined)	–	–	99.3	–
COc1ccc(-c2csc(NC(=O)CSc3nc(C)nc4sc(C(=O)O)c(C)c34)n2)cc1	–	–	99	–
CC(Sc1nc2ccccc2s1)C(=O)NCc1ccc2c(c1)OCO2 (centres undefined)	–	–	?	–
COCCCNC(=O)CS(=O)Cc1nc(-c2cccc(OC)c2)oc1C (centres undefined)	–	–	99	–
CCC(Sc1nc2ccncc2[nH]1)C(=O)Nc1cc(Cl)ccc1C (centres undefined)	–	–	·	–
CCCc1c(-c2cccc(Br)c2)ncn1CCc1ccccc1OC	–	–	·	·
CC#CCCCC(=O)Nc1cccc(C(=O)O)c1	–	–	90	–
O=C(OCc1cn(Cc2ccc(F)cc2F)nn1)N1CCOCC1	–	–	·	·
O=C(O)COc1cccc(/C=C2/SC(=S)N(Cc3ccccc3)C2=O)c1	–	–	–	–
Cc1ccc(S(=O)(=O)NNC(=O)CCC(=O)Nc2ccc(C)c(C)c2)cc1	–	–	–	–
CC1(c2nnnn2C2CCCCC2)CCC(=O)N1Cc1ccc2c(c1)OCO2 (centres undefined)	–	–	·	·
C(=N\Nc1ccccc1)/c1nc2ccccc2s1	–	–	·	–
COc1cc(/C=N/n2cnnc2)ccc1OC(=O)c1ccco1	–	–	–	27
COc1ccc(CNC(=O)CS(=O)Cc2nc(-c3ccc(OC)c(OC)c3)oc2C)cc1 (centres undefined)	–	–	99	–
COc1cc(/C=N/NC(=O)C2CCN(CC(O)COCc3ccccc3)CC2)cc(OC)c1OC (centres undefined)	–	–	–	–
S=c1[nH]nc(-c2n[nH]c3c2CCC3)n1N=Cc1c[nH]c2ccccc12	–	–	·	·
C[C@H]1[C@@H](OC(=O)Nc2cccc(C(F)(F)F)c2)CC[C@@]23CCCN2C(=O)CCC[C@@H]13	–	–	·	·
COc1ccccc1-n1c(SCC(=O)Nc2cccc3ccccc23)nc(O)cc1=O	–	–	98	–
SMILES	NPR1 activator	NPR2 activator	ALR H2O2 inh	HDAC3 inhib
CC(C)(C)C(=O)COC(=O)CNC(=O)c1ccc(Oc2ccccc2)cc1	42	–	–	–
CC(=O)N1CCN(c2ccc(NCc3cccs3)cc2)CC1	–	–	99	–
O=S(=O)(CCSc1nc2ccccc2s1)c1nc2ccccc2s1	–	–	–	–
Oc1cccc(Nc2nc(N3CCOCC3)nc(N3CCOCC3)n2)c1	–	–	84	–
COc1ccc(S(=O)(=O)N2CCOCC2)cc1NC(=O)c1ccc(OC(F)F)cc1	–	–	·	·
CCCC/C=C1/[C@@H](CC)N(Cc2ccc(OC)cc2OC)C2=N[C@@H](c3ccccc3)CC(=O)N21	–	–	·	·
O=C(NC1CCCCC1)C1c2ccccc2OCC(=O)N1Cc1ccc2c(c1)OCO2 (centres undefined)	–	–	·	·
O=c1cc(CN2CCN(c3ccc(O)cc3)CC2)nc2scc(-c3ccccc3)n12	–	–	93.5	–
O=C(NCc1cccnc1)c1ccc(COc2ccccc2Cl)cc1	–	–	98	–
Cc1cccc(NC(=O)Nc2ccc(S(=O)(=O)Nc3onc(C)c3C)cc2)c1	–	–	–	–
Cc1nc([N+](=O)[O-])c(SCC(N)=O)n1Cc1ccccc1	–	–	–	–
Cc1cc(NS(=O)(=O)c2ccc(NC(=O)c3oc4ccccc4c3C)cc2)no1	–	–	98	–
CCOC(=O)N/N=C/c1cc(OC)c(O)c(OC)c1	–	–	99	–
